Measured values from PubChem BioAssay AID1159580 (chemical genetic matrix, 2015).
In all, about 5,500 compounds went through this assay and about 2,000 (36%) were called active. Roughly 18% stayed inconclusive and do not appear here. Rule as the data show it: active = normalized growth mostly below about 0.91 (no sharp cut-off); inconclusive = no clear call, values can overlap the other calls; inactive = mostly above about 0.92. This is one part of the list.

Assay: chemical genetic growth profiling, strain panel (AID 1159580);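 also: tested at 20 µM; growth read once vehicle control cultures reached saturation at 30 °C; 1 = growth at the plate median or of vehicle wells; lower values mean less growth of the strain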
Conditions: S. cerevisiae deletion strains, growth OD

Measured: normalized growth

CC(=O)O[C@@H]1CC[C@]2(C)C3CC[C@]4(C)C(=O)CCC4C3CC[C@H]2C1 (stereo partly specified)
active: locus YBR009C, strain hhf1, stronger effect = lower value 0.866 | locus YDL035C, strain GPR1, stronger effect = lower value 0.85 | locus YDR162C, strain NBP2, stronger effect = lower value 0.661 | locus YDR502C, strain sam2, stronger effect = lower value 0.883 | locus YGR135W, strain pre9, stronger effect = lower value 0.876 | locus YIL066C, strain RNR3, stronger effect = lower value 0.852 | locus YLR262C, strain YPT6 (second series), stronger effect = lower value 0.725 | locus YLR320W, strain mms22, stronger effect = lower value 0.868 | locus YML032C, strain rad52, stronger effect = lower value 0.885 | locus YMR205C, strain PFK2, stronger effect = lower value 0.867 | locus YNL307C, strain MCK1, stronger effect = lower value 0.848 | locus YNR052C, strain pop2, stronger effect = lower value 0.877 | locus YOL147C, strain pex11, stronger effect = lower value 0.865 | locus YOR001W, strain rrp6, stronger effect = lower value 0.891 | locus YOR184W, strain ser1, stronger effect = lower value 0.713 | locus YOR270C, strain vph1, stronger effect = lower value 0.72
inactive: locus YAL021C, strain ccr4, stronger effect = lower value 0.944 | locus YAL026C, strain drs2, stronger effect = lower value 0.967 | locus YAL030W, strain snc1, stronger effect = lower value 1.01 | locus YBL061C, strain skt5, stronger effect = lower value 0.988 | locus YBR021W, strain FUR4, stronger effect = lower value 0.861 | locus YBR023C, strain chs3, stronger effect = lower value 0.98 | locus YBR171W, strain sec66, stronger effect = lower value 0.97 | locus YBR229C, strain ROT2, stronger effect = lower value 0.934 | locus YBR231C, strain swc5, stronger effect = lower value 1.01 | locus YBR279W, strain paf1, stronger effect = lower value 1 | locus YCL011C, strain gbp2, stronger effect = lower value 0.973 | locus YCL016C, strain dcc1, stronger effect = lower value 1.02 | locus YCL029C, strain bik1, stronger effect = lower value 0.987 | locus YCL061C, strain MRC1, stronger effect = lower value 0.979 | locus YCL069W, strain vba3, stronger effect = lower value 0.96 | locus YCR088W, strain abp1, stronger effect = lower value 0.984 | locus YDL005C, strain med2, stronger effect = lower value 1 | locus YDL040C, strain nat1, stronger effect = lower value 0.982 | locus YDL074C, strain BRE1, stronger effect = lower value 0.867 | locus YDL101C, strain DUN1, stronger effect = lower value 0.964 | locus YDL185W, strain tfp1, stronger effect = lower value 0.981 | locus YDL192W, strain arf1, stronger effect = lower value 0.937 | locus YDR001C, strain nth1, stronger effect = lower value 0.997 | locus YDR069C, strain doa4, stronger effect = lower value 0.969 | locus YDR101C, strain arx1, stronger effect = lower value 0.995 | locus YDR137W, strain rgp1, stronger effect = lower value 0.876 | locus YDR150W, strain NUM1, stronger effect = lower value 0.992 | locus YDR159W, strain sac3, stronger effect = lower value 0.931 | locus YDR195W, strain ref2 1.07 | locus YDR297W, strain sur2, stronger effect = lower value 1.01 | locus YDR318W, strain mcm21, stronger effect = lower value 0.942 | locus YDR334W, strain swr1, stronger effect = lower value 0.972 | locus YDR335W, strain msn5, stronger effect = lower value 0.995 | locus YDR388W, stronger effect = lower value 0.939 | locus YDR392W, strain spt3, stronger effect = lower value 0.929 | locus YEL003W, strain gim4, stronger effect = lower value 0.965 | locus YEL037C, strain rad23, stronger effect = lower value 0.985 | locus YEL061C, strain CIN8 (second series), stronger effect = lower value 0.988 | locus YEL061C, strain CIN8, stronger effect = lower value 0.983 | locus YER015W, strain faa2, stronger effect = lower value 0.996 | locus YER016W, strain bim1, stronger effect = lower value 1.03 | locus YER110C, stronger effect = lower value 0.996 | locus YER111C, strain swi4, stronger effect = lower value 0.986 | locus YER155C, strain BEM2 (second series), stronger effect = lower value 0.992 | locus YER155C, strain BEM2, stronger effect = lower value 1.01 | locus YER167W, strain BCK2, stronger effect = lower value 0.947 | locus YFR010W, strain ubp6, stronger effect = lower value 0.972 | locus YGL078C, strain dbp3, stronger effect = lower value 0.948 | locus YGL086W, strain mad1, stronger effect = lower value 0.987 | locus YGL167C, strain pmr1, stronger effect = lower value 0.999 | locus YGL173C, strain kem1, stronger effect = lower value 0.953 | locus YGL227W, strain vid30, stronger effect = lower value 0.989 | locus YGL240W, strain doc1, stronger effect = lower value 0.985 | locus YGL248W, strain PDE1, stronger effect = lower value 0.959 | locus YGL253W, strain hxk2, stronger effect = lower value 0.966 | locus YGR252W, strain gcn5, stronger effect = lower value 0.83 | locus YHR013C, strain ard1, stronger effect = lower value 1.05 | locus YHR027C, strain rpn1, stronger effect = lower value 0.977 | locus YHR030C, strain SLT2, stronger effect = lower value 0.999 | locus YHR079C, strain IRE1 (second series), stronger effect = lower value 0.987 | locus YHR094C, strain hxt1, stronger effect = lower value 0.978 | locus YHR129C, strain ARP1, stronger effect = lower value 0.974 | locus YHR142W, strain chs7, stronger effect = lower value 0.943 | locus YHR200W, strain rpn10, stronger effect = lower value 0.978 | locus YIL073C, strain SPO22, stronger effect = lower value 0.872 | locus YIL125W, strain kgd1, stronger effect = lower value 0.981 | locus YIR030C, strain dcg1, stronger effect = lower value 0.967 | locus YJL092W, strain hpr5, stronger effect = lower value 0.986 | locus YJL095W, strain BCK1 (second series), stronger effect = lower value 0.949 | locus YJL095W, strain BCK1, stronger effect = lower value 0.828 | locus YJL115W, strain asf1, stronger effect = lower value 0.991 | locus YJL129C, strain trk1, stronger effect = lower value 0.942 | locus YJL134W, strain LCB3, stronger effect = lower value 0.951 | locus YJL154C, strain vps35, stronger effect = lower value 0.988 | locus YJL164C, strain tpk1, stronger effect = lower value 0.949 | locus YJL166W, strain qcr8, stronger effect = lower value 0.922 | locus YJL168C, strain set2, stronger effect = lower value 0.995 | locus YJL187C, strain SWE1 (second series), stronger effect = lower value 0.955 | locus YJR043C, strain POL32, stronger effect = lower value 0.962 | locus YJR075W, strain HOC1, stronger effect = lower value 0.982 | locus YKL009W, strain mrt4, stronger effect = lower value 0.941 | locus YKL068W, stronger effect = lower value 0.979 | locus YKL085W, strain MDH1 (second series), stronger effect = lower value 0.954 | locus YKL085W, strain MDH1, stronger effect = lower value 0.954 | locus YKL160W, strain elf1, stronger effect = lower value 1.03 | locus YKL190W, strain CNB1, stronger effect = lower value 0.973 | locus YKR001C, strain vps1, stronger effect = lower value 0.984 | locus YKR026C, strain gcn3, stronger effect = lower value 0.982 | locus YKR091W, strain srl3, stronger effect = lower value 0.989 | locus YLL001W, strain dnm1, stronger effect = lower value 0.974 | locus YLL026W, stronger effect = lower value 0.999 | locus YLL041C, strain sdh2, stronger effect = lower value 0.986 | locus YLR027C, strain aat2, stronger effect = lower value 0.962 | locus YLR039C, strain RIC1, stronger effect = lower value 0.772 | locus YLR058C, strain SHM2, stronger effect = lower value 0.96 | locus YLR102C, strain apc9, stronger effect = lower value 0.991 | locus YLR221C, strain rsa3, stronger effect = lower value 0.91 | locus YLR258W, strain gsy2, stronger effect = lower value 0.974 | locus YLR262C, strain YPT6, stronger effect = lower value 0.672 | locus YLR268W, strain sec22, stronger effect = lower value 0.979 | locus YLR330W, strain CHS5, stronger effect = lower value 0.933 | locus YLR342W, strain FKS1 (second series), stronger effect = lower value 0.804 | locus YLR342W, strain FKS1, stronger effect = lower value 0.962 | locus YLR357W, strain rsc2, stronger effect = lower value 1.02 | locus YLR370C, strain arc18, stronger effect = lower value 1.02 | locus YLR371W, strain rom2, stronger effect = lower value 0.992 | locus YLR384C, strain iki3, stronger effect = lower value 1.02 | locus YLR418C, strain cdc73, stronger effect = lower value 0.843 | locus YML016C, strain PPZ1, stronger effect = lower value 0.969 | locus YML120C, strain ndi1, stronger effect = lower value 0.943 | locus YML124C, strain tub3, stronger effect = lower value 1 | locus YMR058W, strain fet3, stronger effect = lower value 0.95 | locus YMR078C, strain ctf18, stronger effect = lower value 1 | locus YMR125W, strain sto1, stronger effect = lower value 1 | locus YMR129W, stronger effect = lower value 1 | locus YMR223W, strain ubp8, stronger effect = lower value 0.916 | locus YMR231W, strain pep5, stronger effect = lower value 0.993 | locus YMR307W, strain GAS1, stronger effect = lower value 0.797 | locus YNL067W, strain RPL9B, stronger effect = lower value 1 | locus YNL071W, strain lat1, stronger effect = lower value 0.949 | locus YNL209W, strain ssb2, stronger effect = lower value 0.989 | locus YNL233W, strain BNI4, stronger effect = lower value 0.941 | locus YNL248C, strain rpa49, stronger effect = lower value 0.963 | locus YNL250W, strain rad50, stronger effect = lower value 0.963 | locus YNL271C, strain bni1, stronger effect = lower value 0.979 | locus YNL298W, strain CLA4, stronger effect = lower value 0.913 | locus YNL322C, strain KRE1 (second series), stronger effect = lower value 1.02 | locus YNR049C, strain mso1, stronger effect = lower value 1.01 | locus YOL012C, strain htz1 1.51 | locus YOR061W, strain CKA2, stronger effect = lower value 0.942 | locus YOR069W, strain VPS5, stronger effect = lower value 0.977 | locus YOR070C, strain gyp1, stronger effect = lower value 1 | locus YOR080W, strain dia2, stronger effect = lower value 1.01 | locus YOR083W, strain WHI5, stronger effect = lower value 0.975 | locus YOR106W, strain vam3, stronger effect = lower value 0.978 | locus YOR136W, strain idh2, stronger effect = lower value 0.998 | locus YOR144C, strain elg1, stronger effect = lower value 1 | locus YOR265W, strain rbl2, stronger effect = lower value 0.983 | locus YOR290C, strain snf2, stronger effect = lower value 0.958 | locus YOR316C, strain cot1, stronger effect = lower value 0.986 | locus YPL051W, strain arl3, stronger effect = lower value 1 | locus YPL078C, strain atp4, stronger effect = lower value 0.964 | locus YPL106C, strain sse1, stronger effect = lower value 1.03 | locus YPL240C, strain hsp82, stronger effect = lower value 0.99 | locus YPL241C, strain CIN2, stronger effect = lower value 0.985 | locus YPR119W, strain clb2, stronger effect = lower value 0.994 | locus YPR141C, strain kar3, stronger effect = lower value 0.991 | locus YPR163C, strain tif3, stronger effect = lower value 0.981 | locus YPR167C, strain met16, stronger effect = lower value 0.942 | strain wtn01, stronger effect = lower value 1.01
